“And” between values parts separate entries of the source, which are not always exact repeats. Equal entries are not always repeated. Out of some 16,000 compounds screened, about 5,800 (36%) were called active. Another 23% or so got no clear call; they are omitted. The call rests on the fitted dose curve; in most records, active means well fitted curve in the direction sought with a large enough effect; inconclusive means small, poorly fitted or top-dose-only effect, or effect the other way; inactive means no such curve, though single readings can be large or run the other way. Some of the results follow.

The AC50 is the concentration giving half of the maximal activity seen.
On the % scale 0 is the no-effect control and ±100 the full control effect.

The target in this test is Cytochrome P450 2C19 (Homo sapiens) (UniProt P33261). As to the kind of experiment: Cytochrome panel assay with activity outcomes. As to conditions: recombinant CYP, pro-luciferin dealkylation, luminescence, p450-cyp2c19; series mostly up to 57.1 µM; activity, negative = inhibition: at the top concentration.
Sequence of Cytochrome P450 2C19 (Homo sapiens) (P33261 whole entry, looked up): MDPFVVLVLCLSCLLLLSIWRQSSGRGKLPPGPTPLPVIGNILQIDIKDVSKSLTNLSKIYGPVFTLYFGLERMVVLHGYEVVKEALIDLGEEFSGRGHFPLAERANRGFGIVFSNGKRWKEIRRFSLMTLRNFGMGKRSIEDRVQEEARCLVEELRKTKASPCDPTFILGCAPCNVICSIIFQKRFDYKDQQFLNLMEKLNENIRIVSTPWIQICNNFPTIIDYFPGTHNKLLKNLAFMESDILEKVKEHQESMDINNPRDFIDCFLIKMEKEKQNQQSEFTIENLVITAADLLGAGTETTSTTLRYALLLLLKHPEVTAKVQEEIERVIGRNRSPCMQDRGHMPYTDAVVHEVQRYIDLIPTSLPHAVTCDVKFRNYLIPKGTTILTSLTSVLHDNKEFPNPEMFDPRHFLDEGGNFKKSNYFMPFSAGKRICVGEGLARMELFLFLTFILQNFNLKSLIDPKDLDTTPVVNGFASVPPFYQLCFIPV
Turning to `Cc1cc(NC(=O)CCN2C(=O)C3C4CCC(C4)C3C2=O)c(C)cc1Br` (stereo not drawn), the AC50 is 11.2 µM (active).

For `C#CCSc1nnc(-c2sc3ccccc3c2Cl)o1`, the “activity, negative = inhibition” value was -28.6% (inactive).

On to `C/C(=N\NC(=O)Cc1ccc(Cl)cc1)c1ccccn1`, for which the concentration at half-maximal activity (AC50) is 5.01 µM (active).

Regarding `CO[C@H]1C[C@@H](O[C@@H]2[C@H](C)[C@H](O[C@@H]3O[C@@H](C)C[C@@H](N(C)C)[C@@H]3O)[C@H](C)C[C@]3(CO3)C(=O)[C@H](C)[C@H](O)[C@H](C)[C@H](C)OC(=O)[C@@H]2C)O[C@@H](C)[C@H]1O`, the activity, negative = inhibition is -29.6% [at 25.6 µM] (inactive).

Turning to `Cc1snc(SCC(=O)N/N=C(\N)COc2cccc(C(F)(F)F)c2)c1C#N`, the half-maximal activity concentration (AC50) was 4.47 µM (active).

For the compound `Cc1cc(Br)cc(C)c1OCCCCN(C)C`, the “activity, negative = inhibition” value is -23.4% (inactive).

As to `Cc1cc(NC(=O)c2ccc(S(=O)(=O)Nc3ccccc3)cc2)no1`, the AC50 was 5.01 µM (active).

As to `Cc1noc(C)c1-c1nccc(N(C)C)n1`, the “activity, negative = inhibition” value is -28.6% (inactive).

Take `O=C1[C@H]2[C@H]3[C@H](O)[C@H](O)C/C(=N/OC[C@@H](O)COCc4ccco4)[C@H]3CC[C@@H]2C(=O)N1C1CCCCC1`: the activity, negative = inhibition is -5.34% [at 11.4 µM] (inactive).

As for `O=C(O)c1cc(-c2ccncc2)nc2ccccc12`, the “activity, negative = inhibition” value was 15.6% [at 11.4 µM] (inactive).

`CCS(=O)(=O)N1CCN(c2c(Cl)cccc2[N+](=O)[O-])CC1`: the AC50 is 10 µM (active).

Consider `Cc1ccc2ncc([N+](=O)[O-])n2c1`, for which the “activity, negative = inhibition” value is -12.1% (inactive).

With `c1ccc(CCSc2nccn2-c2ccccc2)cc1`, the AC50 was 1.26 µM (active).

As to `CO[C@H]1COC(=O)C/C=C\[C@H](C)[C@@H](NS(=O)(=O)c2ccc(C)cc2)COC(=O)C/C=C\[C@@H]1C`, the activity, negative = inhibition was 1.28% [at 11.4 µM] (inactive) and 16.7% [at 11.4 µM] (inactive).

For the compound `O=C(CCCC(=O)OCC(=O)c1ccc(Cl)cc1Cl)Nc1cc(C(F)(F)F)ccc1Cl`, the AC50 is 8.91 µM (active).

Turning to `CCN1C(=O)[C@H]2[C@H]3[C@H](O)[C@H](O)C/C(=N/O[C@@H]4O[C@H](COC(C)=O)[C@@H](OC(C)=O)[C@H](OC(C)=O)[C@H]4OC(C)=O)[C@@H]3CC[C@@H]2C1=O`, the “activity, negative = inhibition” value is 34.2% [at 11.4 µM] (inactive).

Consider `Cc1cccc(N/C(N)=N/c2nc(C)cc(C)n2)c1`, for which the “activity, negative = inhibition” value is -35.4% (inactive).

Take `Cc1ccc(C(=O)N/C(=C\c2ccc([N+](=O)[O-])cc2)C(=O)NCCc2ccccc2)cc1`: the AC50 was 2 µM (active).

Regarding `COC(=O)CNC(c1ccccc1Cl)c1cc(Br)ccc1NC(=O)CCN1CCOCC1` (stereo not drawn), the AC50 is 28.2 µM (active).

As to `CN(C)c1ccc(-c2cncnc2Nc2ccc(F)cc2)cc1`, the AC50 is 0.794 µM (active).

On to `COc1ccc(NC(=O)N2CCC3(CC2)CCN(C(=O)c2csnn2)CC3)cc1`, for which the “activity, negative = inhibition” value is 6.58% (inactive).

Consider `COc1cc(/C=C/C(=O)O)cc(S(=O)(=O)NCCCO)c1OC`, for which the “activity, negative = inhibition” value is 5.71% (inactive).

Take `COCCn1nc2cc(C(=O)NCC34CC5CC(CC(C5)C3)C4)ccc2c1OC`: the “activity, negative = inhibition” value is -28.7% (inactive).

`CC(C)=CC(=O)OCC(=O)Nc1ncc(Cl)c(C)c1Cl`: the AC50 was 15.8 µM (active).

Turning to `CCC(C)C(NS(=O)(=O)c1ccc(C)cc1)C(=O)Oc1ccc2c3c(c(=O)oc2c1)CCC3` (stereo not drawn), the AC50 was 3.98 µM (active).

Regarding `Cc1nc(SC2CC(=O)N(c3ccc([N+](=O)[O-])cc3)C2=O)nc2c1CCCC2` (stereo not drawn), the AC50 was 4.47 µM (active).

Take `O=c1nc(N2CCOCC2)ccn1-c1nc(-c2ccccc2)oc1-c1ccccc1`: the “activity, negative = inhibition” value is -22.4% (inactive).

On to `c1ccc(Cn2c(CN3CCCC3)nc3ccccc32)cc1`, for which the AC50 was 3.55 µM (active).

In the case of `Nc1nc(NCc2ccccc2)nc(Nc2cccc(F)c2)c1[N+](=O)[O-]`, the “activity, negative = inhibition” value is -3.88% (inactive).

For `CC(NC(=O)CN1CCCC1)C12CC3CC(CC(C3)C1)C2` (stereo not drawn), the AC50 is 15.8 µM (active).

With `O=[N+]([O-])c1ccc(Nc2nc(N/N=C\c3ccc4c(c3)OCO4)nc(N3CCCCC3)n2)cc1`, the AC50 is 2.24 µM (active).

On to `CCOc1ccc(C(CC(=O)O)NC(=O)COc2ccccc2)cc1` (stereo not drawn), for which the “activity, negative = inhibition” value is -6.04% (inactive).

With `COc1ccc(C(=O)COC(=O)c2ccc(NC(=O)c3ccccc3)cc2)cc1`, the “activity, negative = inhibition” value was -6.93% (inactive).

As to `CS(=O)(=O)N1CCC2(CC1)CN(Cc1cc(C(F)(F)F)cc(C(F)(F)F)c1)C2`, the “activity, negative = inhibition” value was -36% (inactive).

As to `CC(=O)Nc1ccc(-c2cc(C(=O)O)c3cc4ccccc4cc3n2)cc1`, the activity, negative = inhibition was 9.44% [at 11.4 µM] (inactive).

Turning to `N#CCCn1c(=O)c(-c2cccs2)nc2cnc(Oc3cccc(Cl)c3)nc21`, the AC50 result is “inactive”.

Turning to `O=C1c2ccccc2N[C@H](c2cc(Cl)cc(Cl)c2O)N1CCc1ccccn1`, the AC50 was 3.98 µM (active).

Consider `Cc1ccc(-c2nn(C)c(=O)c3ccccc23)cc1CNC(=O)Cn1nc(-c2ccccc2)c2ccccc2c1=O`, for which the AC50 was 7.94 µM (active).

With `COc1ccc(OC)c2[nH]c(=O)c(CCNC(=O)COc3ccccc3)cc12`, the AC50 was 14.1 µM (active).

Turning to `CC(C)NC(=O)N1CC2(CCN(C(=O)c3ccncc3)CC2)C1`, the AC50 result was “inactive”.

Consider `O=C(c1cnccn1)N1CCC2(CC1)CN(c1ccccn1)C2`, for which the “activity, negative = inhibition” value was -19.8% (inactive).

For `COCCn1c(=O)c(-c2cc(F)cc(F)c2)nc2cnc(Oc3cccc(Cl)c3)nc21`, the “activity, negative = inhibition” value was -3.94% (inactive).

In the case of `Cc1nn(Cc2ccc(Cl)cc2)c(C)c1NC(=O)Cn1nc([N+](=O)[O-])c(Cl)c1C`, the “activity, negative = inhibition” value is 25.1% (inactive).

Take `Cc1ccccc1OCC(=O)NC(=S)Nc1ccc(Br)c(C)n1`: the “activity, negative = inhibition” value is -10.9% (inactive).

As to `c1nc(NC2CCNCC2)c2cc(-c3ccc4c(c3)OCO4)ccc2n1`, the “activity, negative = inhibition” value was -26.1% (inactive).

`CCOC(=O)CCN1C(=O)[C@H]2[C@@H]3[C@H](O)[C@H](O)CC(=O)[C@H]3CC[C@H]2C1=O`: the activity, negative = inhibition was -31.9% [at 11.4 µM] (inactive).

For the compound `COc1cccc(Cn2c(=O)c(-c3cn(C)c4ccccc34)nc3cncnc32)c1`, the “activity, negative = inhibition” value was -42.6% (inactive).

As to `O=C1CCCN1CC(CN1CCOCC1)Sc1nnnn1-c1ccccc1` (stereo not drawn), the AC50 was 14.1 µM (active).

On to `Cc1cc(C)c2[nH]c(=O)c(CN(Cc3ccco3)C(=O)c3cccs3)cc2c1`, for which the AC50 was 1.78 µM (active).

In the case of `CCOc1ccccc1OCCOc1ccc(F)cc1`, the AC50 is 4.47 µM (active).

`c1ccc(C(CCN2CC3CCC(CC3)C2)c2ccccc2)cc1`: the activity, negative = inhibition was 21% [at 11.4 µM] (inactive).

As for `COc1ccc(NC(=S)Nc2ncccc2C)c(OC)c1`, the AC50 was 3.55 µM (active).

As to `C/C(CCN1CCc2nc(-c3ccccc3)c(-c3ccccc3)cc2C1)=N\O[C@@H](C)CN1CCCCc2nc(C)c(C)cc21`, the activity, negative = inhibition was -15.5% [at 11.4 µM] (inactive).

On to `Nc1ncnc2c1nc(Br)n2[C@H]1O[C@H]2COP(=O)(O)O[C@H]2[C@@H]1O`, for which the “activity, negative = inhibition” value is -28.5% (inactive).

Take `Cc1ccc(CSc2nnc(-c3ccncc3)n2CC2CCCO2)cc1` (stereo not drawn): the AC50 was 4.47 µM (active).

For the compound `O=[N+]([O-])c1ccccc1N/N=C/c1c[nH]c2ccccc12`, the AC50 was 10 µM (active).

For the compound `COC(=O)CSC1=C(C#N)C(c2cccc(F)c2)CC(=O)N1` (stereo not drawn), the AC50 was 11.2 µM (active).

Take `Oc1ccc([C@@H]2CNCCc3c2cc(O)c(O)c3Cl)cc1`: the “activity, negative = inhibition” value is 14.3% (inactive).
